Screening data deposited in PubChem by several laboratories.
VHR inh abs: VHR1 phosphatase inhibitors, primary screen, biochemical, absorbance, uHTS; Dual specificity protein phosphatase 3 (Homo sapiens), P51452; recombinant VHR phosphatase, pNPP absorbance; inhibition, % at 13.3 µM; 290,000 compounds, 0.52% hits; in the data active means inhibition above about 50%
Target sequence (P51452 whole entry, looked up): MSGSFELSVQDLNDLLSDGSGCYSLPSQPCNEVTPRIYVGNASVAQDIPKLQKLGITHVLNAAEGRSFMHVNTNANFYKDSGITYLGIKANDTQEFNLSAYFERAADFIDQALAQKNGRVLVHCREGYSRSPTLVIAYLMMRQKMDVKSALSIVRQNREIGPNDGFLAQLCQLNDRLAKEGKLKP
RN4220 kill: growth inhibition of S. aureus RN4220, primary screen, OD600 | 16 h | 330,000 compounds, 0.33% hits | inhibition, % (concentration not given with the values); in the data active means inhibition above about 85%
3CLpro inhibitor: SARS-CoV 3CLpro protease inhibitors, primary screen, biochemical, quenched FRET | Replicase polyprotein 1ab (Severe acute respiratory syndrome coronavirus), P0C6X7 | recombinant SARS-CoV 3CLpro, quenched FRET peptide cleavage | inhibition, % at 6 µM | 290,000 compounds, 0.14% hits | AID 1706, 2009; in the data active means inhibition above about 12%
BJeLR lethal: MLPCN primary cell-based screen for lethality selective to Ras in HRASV12 cells; AID 1554, 2009; inhibition, % (concentration not given with the values); BJeLR (HRASV12) viability, CellTiter-Glo ATP luminescence, 48 h; 300,000 compounds, 0.17% hits; in the data active means inhibition above about 50%
PrPC TRFRET: inhibitors of human cell surface prion protein PrPC, primary screen, cell-based, TR-FRET | Major prion protein (Homo sapiens), P04156 | TR-FRET read-out | inhibition, % at 13.8 µM | 370,000 compounds, 0.43% hits | AID 720596, 2013; in the data active means inhibition above about 24%
ugtP null kill: growth inhibition of ugtP-null S. aureus, primary screen, RN4220 ugtP deletion, OD600. 330,000 compounds, 0.54% hits. AID 1259309, 2017. 16 h. growth inhibition, % (concentration not given with the values); in the data active means growth inhibition above about 68%
Numbers stand for hits; – = inactive; · = no result shown. The list is not random: actives were taken first. Their share in the collection is about 1.4%.

SMILES	VHR inh abs	RN4220 kill	3CLpro inhibitor	BJeLR lethal	PrPC TRFRET	ugtP null kill
CC(=O)Nc1ccc(NC(=O)CN(c2cccc([N+](=O)[O-])c2)S(C)(=O)=O)cc1	–	–	–	69	–	–
NC1=NC[C@@H](CC2CCCCC2)N1CCc1cc(C(F)(F)F)cc(C(F)(F)F)c1	·	100	·	·	·	100
CCN(CC)c1ccc(C=C2C(=O)NC(=S)NC2=O)cc1	–	–	–	51.4	–	–
CC1(C)CC(NS(=O)(=O)OCC(Cl)(Cl)Cl)c2cc(C#N)ccc2O1 (centres undefined)	–	99.1	–	–	–	99.0
CN(C)C1=NCC(Cc2ccccc2)N1CCCC1CCCCC1 (centres undefined)	·	–	·	·	·	–
O=C(N/N=C/c1ccc(-c2cccc(C(F)(F)F)c2)o1)c1ccccc1Br	–	·	–	–	–	·
O=C(O)c1ccc(NN=C2CCCc3ccccc32)cc1	·	–	·	·	·	–
O=C(CN1C(=O)/C(=C\c2ccccc2Cl)Oc2ccccc21)NCc1cccnc1	–	–	–	–	–	–
Oc1ccc(-c2nnc(-c3ccccc3)c(-c3ccccc3)n2)cc1	–	–	–	–	·	–
COC(=O)c1[nH]c(C)c(C(O)=C2C(=O)C(=O)N(CCN(C)C)C2c2ccccc2OC)c1C (centres undefined)	·	–	·	·	·	–
COc1ccc(CN(CC(=O)NCc2ccccc2)C(=O)CCC(=O)Nc2cc(C)ccn2)cc1	52.0	–	–	–	–	–
Cc1sc2ncnc(N3CCC(C(=O)NNC(=O)c4ccccc4Cl)CC3)c2c1C	53	–	–	–	–	–
Cc1ccsc1C=NNC(=O)c1ccc2c(c1)OCCO2	·	–	·	·	·	–
O=C(NN1C(=O)CSC1=S)c1cccnc1	–	–	–	–	–	–
CN(C)c1ccc(/C=C/c2cccc[n+]2[O-])cc1	–	·	–	–	–	·
COc1ccccc1-c1sc2ccccc2c1-c1ccc(O)cc1	·	–	·	·	–	93
O=C1CCN(CCc2ccccc2)CCN1C(CSc1ccccc1)c1ccccc1 (centres undefined)	·	–	·	·	·	–
C#Cc1ccc(C2C=C(C(=O)N3CCOCC3)OC(OCc3ccc(CO)cc3)C2)cc1 (centres undefined)	·	–	·	·	·	–
Cn1c(C(C#N)=C2CCCCCN2)nc2ccccc21	·	–	·	·	·	–
O=C1NC2(CCCCC2)N=C1c1ccc(Br)cc1	55	–	–	–	–	–
Cc1nnc(SCC2=C(C(=O)O)N3C(=O)C(NC(=O)Cc4ccccc4)C3SC2)s1 (centres undefined)	·	100	·	·	–	100
C#CCOCCOCCOCCNc1nc(N2CCN(C(=O)C(CCC(=O)O)n3cc(C(N)CO)nn3)CC2)nc(N2CCN(C(=O)C(Cc3ccc(O)cc3)n3cc(C(N)C(C)CC)nn3)CC2)n1 (centres undefined)	·	–	·	·	·	–
COC(=O)C(Cc1ccccc1)NC(=O)OC1C(=O)c2ccc(OC)cc2OC1c1ccc2c(c1)OCO2 (centres undefined)	·	–	·	·	·	–
CSc1ccc(CN(C)CC(=O)Nc2ccc(C)cc2Br)cc1	–	–	–	–	–	90
Cc1cc(CN(C)C)c(O)c(C2(C)CCCCC2)c1	–	–	–	–	–	–
SMILES	VHR inh abs	RN4220 kill	3CLpro inhibitor	BJeLR lethal	PrPC TRFRET	ugtP null kill
COc1ccccc1/C=C\C(=O)NCC(=O)NN=Cc1ccc(O)cc1O	·	–	·	·	·	–
O=C(COc1ccccc1)Nc1nnc(-c2ccc(Cl)cc2)o1	–	–	–	–	–	–
O=C1CSC(c2ccc([N+](=O)[O-])cc2)N1c1ccc(O)cc1 (centres undefined)	57	–	–	–	–	–
C#CCCOC(=O)N1C2=NC(C(=O)OC)=C(C(=O)OC)C3Nc4ccccc4[C@]23CC1C(=O)OC (some centres undefined)	·	–	·	·	·	–
O=C(CCNC(=O)OCc1ccccc1)NC1CCCCC1	–	–	–	–	–	–
CCC(=O)c1cn(C(=CC(=O)OC(C)(C)C)CCC(OC)OC)cc1CC	·	–	·	·	·	–
O=C(Oc1c(CN2CCOCC2)cc(Cl)c2cccnc12)c1cccs1	52	–	–	–	–	–
Cc1nc(N2CCN(C(=O)c3ccco3)CC2)c2oc3ccccc3c2n1	–	–	·	–	–	–
O=C(N/N=C\c1c(O)ccc2ccccc12)c1ccc(S(=O)(=O)N2CCCCC2)cc1	–	·	–	76.9	–	·
Cc1ccc(OCC(=O)NC(C)c2ccc(Cl)c(Cl)c2)c([N+](=O)[O-])n1 (centres undefined)	52.0	–	–	–	–	–
COc1ccccc1C(=O)Nc1nc(-c2ccc(S(=O)(=O)N3CCOCC3)cc2)cs1	–	–	–	–	25	–
CCc1ccccc1NC(=O)c1cc(S(=O)(=O)N2CCc3ccccc32)cn1C	–	–	–	–	–	–
COC(=O)[C@@]1(Cc2ccc(F)cc2)C2c3cc(C(=O)N(C)C)[nH]c3CC2CN1C(=O)c1ccccc1 (some centres undefined)	·	–	·	·	·	–
FC(F)Sc1ccc(NC(=S)NCC2CCCCC2)cc1	–	99	–	–	–	100
O=C(CS(=O)(=O)c1ccccc1)Nc1ccc(Cl)cn1	–	–	–	–	–	–
O=C(CN1c2ccccc2Sc2ccccc21)NNC(=O)Nc1ccc(Cl)c(Cl)c1	–	100.3	–	–	–	100.8
O=C(Cn1c(=O)oc2ccccc21)Nc1ccc(F)c(F)c1	56.9	–	–	–	–	–
O=Nc1c2nc3ccccc3n(O)c-2c2ccccc12	–	–	–	–	–	90
CCOc1cc(C=NNC(=O)c2cccc([N+](=O)[O-])c2)ccc1OS(=O)(=O)c1ccccc1	·	–	·	·	·	99
O=C(NC(Cc1ccccc1)C(=O)OCc1ccccc1)c1nc[nH]c1C(=O)NC(c1ccccc1)c1ccccc1 (centres undefined)	·	–	·	·	·	–
Cc1ccc(C2(c3ccc(C)cc3)CC2C(=O)Nc2ccc([N+](=O)[O-])cc2O)cc1 (centres undefined)	–	101	–	–	–	100
Cc1ccc(-c2nc(Nc3ccc(O)cc3)c3ccccc3n2)cc1	51	–	–	–	–	–
COC(=O)[C@@H](Cc1c[nH]c2ccccc12)NC(=O)c1ccc2c(c1)OCO2	52.6	–	–	–	–	–
